# Bm FixLJ act: B. multivorans fixK reporter activation. hit rate 0.3% among 29,000. AID 1918990. B. multivorans fixK-promoter GFP reporter, 18 h; stronger effect = higher value. z-score (no concentration beside the values);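 active = replicate mean overnight rise in green fluorescent reporter signal, 3 or more SD over negative controls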
# Active calls of the source: *. The entries come from a sample that favours hits as a whole.
SMILES,Bm FixLJ act
Cc1ccnc(CC(C)N(C)C(=O)c2c[nH]c(=O)c(Cl)c2)c1 (configuration not stated),-0.65
COc1cc(Cl)c(C)cc1Nc1nc2ccccc2nc1NS(=O)(=O)c1ccccc1,3.41*
Cc1ccc(CNC(=O)c2ccc(Cn3c(=O)c4ccccc4n(CC(=O)Nc4c(C)cc(C)cc4C)c3=O)cc2)cc1,-0.52
Cc1ccc(-c2cc(C(F)(F)F)n3ncc(-c4ccccc4)c3n2)cc1,0.44
Cc1ccc(CSc2oc(-c3ccco3)nc2S(=O)(=O)c2ccc(C)cc2)cc1,-0.02
Cn1ccnc1CNC(=O)c1ccc(CSc2ccccn2)cc1,-2.36
O=S(=O)(N1CCCCC1)N1CCCN(Cc2ccc(-n3ccnc3)cc2)CC1,-0.25
CCCn1cc(C(=O)NCCc2nc(C)c(Cl)s2)c(C)n1,0.81
COc1ccc(/C=C(/C#N)c2nc(-c3ccc(Br)cc3)cs2)cc1,-1.18
COc1ccc(Nc2nc3ccccc3nc2NS(=O)(=O)c2ccc(C)cc2)c(OC)c1,-0.4
CC(=O)c1ccc(NC(=O)C2CCCN(S(=O)(=O)c3ccc(Br)s3)C2)cc1 (configuration not stated),3.21*
Cc1oc2c(c1C(=O)N1CCC(CCn3cccn3)CC1)C(=O)CCC2,-0.08
COc1ccc(S(=O)(=O)N2CCN(c3cccc(C)c3C)CC2)c2ccccc12,-0.15
Cc1cnc(C)c(N2CCN(Cc3cccc(Cn4cccn4)c3)CC2)n1,0.27
Cc1n[nH]c(C)c1CCCN(C)C(=O)c1cc(-c2cccs2)n(C)n1,0.07
COC(=O)C(C)N1CCCn2nc(CCC(=O)N3CCOCC3)cc2C1 (configuration not stated),-1.6
CCOc1ccc(NC(=O)CC2C(=O)N(c3cccc(C)c3)C(=O)N2CCC2=CCCCC2)cc1 (configuration not stated),3.05*
COc1ccccc1NC(=O)CSc1oc(-c2cccs2)nc1S(=O)(=O)c1ccc(Br)cc1,-1.57
CC(C)C1CN(c2ccnc(N)n2)CCC(=O)N1Cc1ccc(F)cc1 (configuration not stated),-0.61
CCOc1ncccc1C(=O)NC1CCN(c2cc(=O)[nH]c(N)n2)CC1,-0.85
N#C/C(=C\c1ccc(-c2ccc(F)cc2F)o1)c1nc2ccccc2[nH]1,13.8*
C=CCC(CC=C)(CNC(=O)C(=O)Nc1cccc(C(F)(F)F)c1)c1ccccc1,3.71*
CCCCNc1cc(NC2CCCCC2)c2c3c(onc13)-c1ccccc1C2=O,4.15*
N#Cc1cccc(C(=O)N2CCCC3(CCc4cn[nH]c43)C2)c1 (configuration not stated),0.46
CC(C)Cc1cc(C(=O)N2CCN(CCCCO)CC2)n(C)n1,-3.9
SMILES,Bm FixLJ act
CCNC(=O)c1ccc(NC(=O)CN2CCCC2)cc1Cl,-1.28
CCN(CC)c1ccc2cc(-c3nnc(-c4cccc(Cl)c4)o3)c(=O)oc2c1,-8.86
O=c1oc2c3c(ccc2c2ccccc12)OCN(Cc1cccc(Cl)c1)C3,-0.72
O=C(CN(CCc1ccccc1)S(=O)(=O)c1ccc(Br)cc1)NCc1ccc(Cl)cc1,0.62
Cc1nnc(SCCCNC(=O)C2CCCCCN2C)s1 (configuration not stated),-1.99
Cc1cc(C(=O)NCCC2CCCCN2S(C)(=O)=O)c2ccc(F)cc2n1 (configuration not stated),-1.23
CSCc1noc(CN2CCN(c3ncccc3C(N)=O)CC2)n1,-0.97
COc1cccc2c1OCC(CNC(=O)c1cc(C(C)C)nc(N)n1)C2 (configuration not stated),0.13
CSc1ccc2c(C)cc(NCCC3CCCCN3S(C)(=O)=O)nc2c1 (configuration not stated),1.6
Cc1cn2c(=O)cc(COc3ccc(NC(=O)c4cccc(F)c4)cc3)nc2s1,0.24
Cc1ncsc1CCN(C)C(=O)c1cccc(S(C)(=O)=O)c1,-0.68
CCNc1cc(N2CCN(C3CCCCC3)CC2)c2noc3c2c1C(=O)c1ccccc1-3,-1.12
COc1cccc2c1C1(CCN(C(=O)c3[nH]ncc3Cl)CC1)OCC2,-0.33
Cc1cccc(-c2ncc(C(=O)N3CCCCCCC3)c(=O)[nH]2)c1,-0.61
Cn1c(CN2CCCC2)nnc1C1CCN(c2cc(C3CC3)ncn2)CC1,-0.08
CCCCCCc1cc2cc(-c3nnc(-c4ccc(C)cc4)o3)c(=O)oc2cc1O,8.58*
Cc1cccc(C2=Nc3ccccc3N=C(c3cc(Cl)ccc3O)C2)c1,1.45
COCC(C)NC(=O)Nc1ccc2sc(C(=O)N(C)C)cc2c1 (configuration not stated),-1.94
CCc1ccc(C2Sc3ccccc3NC3=C2C(=O)c2ccccc23)cc1 (configuration not stated),3.32*
CC(C)Cc1cc(C(=O)N(C)Cc2nnc(-c3ccccc3)o2)nc(=O)[nH]1,-0.87
Cc1cc2c(c3oc(=O)c4ccccc4c13)CN(Cc1ccc(F)cc1)CO2,5.29*
Cc1nc(C)n(CCCn2ccnc2-c2cc3n(n2)CCCNC3)n1,-0.4
CCOCC(=O)N1CCC(c2nnc(Cn3cncn3)n2C2CC2)CC1,0.08

# Source: PubChem BioAssay
